Laboratory results from PubChem BioAssay (NCATS).
Results filed as inconclusive are left out. Calls of active or inactive are those of the source. Calls come from the whole dose curve; as a rule, active = well fitted inhibition curve with a large enough effect; inconclusive = small, poorly fitted or top-dose-only effect; inactive = flat fitted curve, though single readings scatter.

Tested on: astro (control astrocytes)
Assay: Drug repurposing screens with cells derived from glioblastoma tumor samples (AID 1345199); note: nearly all actives have a fitted effect of over 40% in size
Details: viability, ATP luminescence, 48 h; series mostly up to 45.9 µM
Method in brief: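 Primary testing used CD133+ neurospheres from four GBM patients, seven concentrations, 48 h exposure and ATP-based viability; confirmation added three slower-growing patient lines.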

How did the outcome turn out when `CC[N+](C)(CC)CCOC(=O)C1c2ccccc2Oc2ccccc21` was run?
Its outcome is “inactive”.

Which outcome does the source give for `COc1ccccc1Oc1c(NS(=O)(=O)c2ccc(C(C)(C)C)cc2)nc(-c2ncccn2)nc1OCCO` here?
The outcome was “inactive”.

Which outcome does the source give for `CN[C@@H]1[C@@H](O)[C@@H](O[C@@H]2[C@H](O)[C@H](O[C@H]3OC(CN)=CC[C@H]3N)[C@@H](N)C[C@H]2N)OCC1(C)O` (some centres not stated) here?
Its outcome is “inactive”.

With `COc1cc(C(=O)NCCCCCC(=O)O)cc(OC)c1OC` as the molecule, how does the outcome read?
Its outcome is “inactive”.

`Cc1ccsc1/C=C/C1=NCCCN1C` was tested. Which outcome did it give?
The outcome was “inactive”.

Which outcome does the source give for `O=C(NCCCN1CCOCC1)c1ccc(Cl)cc1` here?
Its outcome is “inactive”.

`CCOc1cc(NC(C)=O)ccc1C(=O)OC` was tested. Which outcome did it give?
The outcome was “inactive”.

With `COC(=O)N/N=C/c1c[n+]([O-])c2ccccc2[n+]1[O-]` as the molecule, how does the outcome read?
The outcome was “inactive”.

Which outcome does the source give for `C[N+](C)(C)CC(O)CC(=O)[O-]` (configuration not stated) here?
Its outcome is “inactive”.

Which outcome does the source give for `Cc1cc(C)c(NC(=O)CN(CC(=O)O)CC(=O)O)c(C)c1Br` here?
Its outcome is “inactive”.

Which outcome does the source give for `OCCN1C[C@H](O)[C@@H](O)[C@H](O)[C@H]1CO` here?
Its outcome is “inactive”.

`COc1cc(O)cc(O)c1` was tested. Which outcome did it give?
The outcome was “inactive”.

With `NC(=O)c1ccc([N+](=O)[O-])cc1Cl` as the molecule, how does the outcome read?
Its outcome is “inactive”.

With `O=C(/C=C/c1ccc(O)c(O)c1)O[C@@H]1C[C@@](OC(=O)/C=C/c2ccc(O)c(O)c2)(C(=O)O)C[C@@H](O)[C@@H]1O` as the molecule, how does the outcome read?
The outcome was “inactive”.

`O=C(O)C(S)C(S)C(=O)O` (configuration not stated) was tested. Which outcome did it give?
The outcome was “inactive”.

How did the outcome turn out when `CO[C@@]1(NC(=O)C(C(=O)O)c2ccc(O)cc2)C(=O)N2C(C(=O)O)=C(CSc3nnnn3C)CO[C@@H]21` (some centres not stated) was run?
The outcome was “inactive”.

For `CC(CN(C)C)C(C)(O)Cc1ccc(Cl)cc1` (configuration not stated), which outcome is on record?
Its outcome is “inactive”.

Which outcome does the source give for `C[C@]1(Cn2ccnn2)[C@H](C(=O)O)N2C(=O)C[C@H]2S1(=O)=O` here?
Its outcome is “inactive”.

With `CC1(C)S[C@@H]2[C@H](NC(=O)C(C(=O)O)c3ccccc3)C(=O)N2[C@H]1C(=O)O` (some centres not stated) as the molecule, how does the outcome read?
Its outcome is “inactive”.

`CC(C)CCCC(C)CCCC(C)CCCCC(C)CCCC(C)CCCC(C)C` (configuration not stated) was tested. Which outcome did it give?
The outcome was “inactive”.

Which outcome does the source give for `CN(C(=O)c1c(O)c2ccccc2n(C)c1=O)c1ccccc1` here?
The outcome was “inactive”.

`O=C(O)c1ccccc1OP(=O)(O)O` was tested. Which outcome did it give?
The outcome was “inactive”.

Which outcome does the source give for `Cn1c([N+](=O)[O-])cnc1COC(N)=O` here?
Its outcome is “inactive”.

Which outcome does the source give for `O=C(NCN1CCOCC1)c1cnccn1` here?
The outcome was “inactive”.

With `COc1nccnc1NS(=O)(=O)c1ccc(N)cc1` as the molecule, how does the outcome read?
Its outcome is “inactive”.

Which outcome does the source give for `CCN(CC)S(=O)(=O)c1ccc(C(=O)O)cc1` here?
Its outcome is “inactive”.

`CCCCCCCCCCCCCCCCN` was tested. Which outcome did it give?
The outcome was “inactive”.

With `CC1(c2ccccc2)OC(C(=O)O)=CC1=O` (configuration not stated) as the molecule, how does the outcome read?
The outcome was “inactive”.

`O=c1[nH]cnc2nc[nH]c12` was tested. Which outcome did it give?
Its outcome is “inactive”.

Which outcome does the source give for `CCCCCCCC(=O)OCC(O)CO` (configuration not stated) here?
Its outcome is “inactive”.

How did the outcome turn out when `C[C@H]1COc2c(C3(N)CC3)c(F)cc3c(=O)c(C(=O)O)cn1c23` was run?
Its outcome is “inactive”.

How did the outcome turn out when `Nc1ccncc1N` was run?
The outcome was “inactive”.

Which outcome does the source give for `COc1ccccc1OCC(O)CO` (configuration not stated) here?
The outcome was “inactive”.

For `CC(=O)N[C@@H](Cc1ccc(O)cc1)C(=O)O`, which outcome is on record?
Its outcome is “inactive”.

For `Cc1ncc(CO)c(CN)c1O`, which outcome is on record?
Its outcome is “inactive”.

`C/C=C/C(=O)N(CC)c1ccccc1C` was tested. Which outcome did it give?
The outcome was “inactive”.

With `COC(=O)c1cccnc1` as the molecule, how does the outcome read?
The outcome was “inactive”.
